In PubChem BioAssay (NCATS):
Inconclusive results are not listed. A call without a number means that no potency is given here. Calls of active or inactive are those of the source. The call rests on the fitted dose curve; in most records, active means well fitted curve in the direction sought with a large enough effect; inconclusive means small, poorly fitted or top-dose-only effect, or another doubt; inactive means no such curve, though single readings can be large; an effect the other way counts as inactive or inconclusive.

Key:
[1] = target: Aldehyde dehydrogenase, mitochondrial (Homo sapiens) (UniProt P05091); test: qHTS for Inhibitors of the Aldehyde Dehydrogenase Family (ALDH2) Primary screen (AID 2061308); further: nearly all actives have a fitted effect of over 55% in size; further: potency means the concentration at half of the fitted maximal effect
[2] = target: Retinaldehyde dehydrogenase 3 (Homo sapiens) (UniProt P47895); test: qHTS for Inhibitors of the Aldehyde Dehydrogenase Family (ALDH1A3) Primary screen (AID 2061315)

Row | SMILES | Potency [1] | Potency [2]
1 | O=C(Nc1ccccc1)C1CCN(c2ncc(-c3ccc4c(c3)OCCCO4)s2)CC1 | inactive | inactive
2 | N#Cc1nc(Nc2cc(Cl)cc(Cl)c2)nc(NC2CCCC2)n1 | inactive | inactive
3 | CCOC(=O)C1CCN(C(=O)C(C)(C)NC(=O)Nc2ccc3ccccc3c2)CC1 | inactive | inactive
4 | C=C1[C@@H](C)[C@H]2[C@H](Cc3c[nH]c4ccccc34)NC(=O)[C@]23C(=O)/C=C/C(=O)[C@H](O)/C(C)=C\[C@@H](C)C/C=C/[C@H]3[C@@H]1O | 11.2 µM (active) | inactive
5 | Cc1ccc(S(=O)(=O)N(C)c2cccc3cccnc23)cc1 | inactive | inactive
6 | Nc1cccc(S(=O)(=O)Nc2cnccc2C(=O)Nc2nc(-c3ccccc3)cs2)c1 | inactive | inactive
7 | COc1cccc(C2c3c(ncn(CCN4CCOCC4)c3=N)Oc3ccc4ccccc4c32)c1 (stereo unspecified) | inactive | inactive
8 | CCN(CC)CCCCn1c(-c2ccccc2)nc2c(NC3CCCCC3)nc(C)nc21 | inactive | inactive
9 | N#Cc1c(-c2ccc(OCCOCCOCCN)cc2)no[n+]1[O-] | inactive | inactive
10 | O=C(NCCc1ccc2c(c1)OCO2)c1cc2sccc2n1Cc1ccccc1 | inactive | inactive
11 | Cc1ccc(OCCn2c(CCNC(=O)c3ccccc3C)nc3ccccc32)cc1 | inactive | inactive
12 | C[C@@H]1CC[C@]2(C(=O)O[C@@H]3O[C@H](CO)[C@@H](O)[C@H](O)[C@H]3O)CC[C@]3(C)C(=CCC4[C@@]5(C)C[C@@H](O)[C@H](O)[C@](C)(C(=O)O)C5CC[C@]43C)[C@@H]2[C@]1(C)O (stereo partly specified) | inactive | inactive
13 | COc1cccc(Cn2ncc3c4sc(SC)cc4n(C)c3c2=O)c1 | inactive | inactive
14 | Cc1ccc(NS(=O)(=O)c2cccc(Cl)c2)cc1C | inactive | inactive
15 | Cc1ccnc(NC(=S)N2CCCN(c3cccc(C(F)(F)F)c3)CC2)c1 | inactive | inactive
16 | Cc1cc2c(s1)c1cnn(Cc3cc(F)c(F)c(F)c3F)c(=O)c1n2C | inactive | inactive
17 | Cn1nnnc1Sc1ncnc2scc(-c3cccc(C#N)c3)c12 | inactive | inactive
18 | Cc1ccc(-c2cc(C(=O)O)c3cccc(C)c3n2)cc1C | inactive | inactive
19 | CCNC(=O)c1ccc(-c2ccc3ncnc(NCC(C)(C)C)c3c2)o1 | inactive | inactive

Row | SMILES | Potency [1] | Potency [2]
20 | Cc1cncc(NC(=S)N2CCN(c3cccc(C(F)(F)F)c3)CC2)c1 | inactive | inactive
21 | Cc1ccc(NS(=O)(=O)c2ccc3c(c2)NC(=O)CO3)cc1C | inactive | inactive
22 | CC(=O)Nc1sc2c(c1-c1ccc(F)cc1)CCNC2 | inactive | inactive
23 | Cn1nnnc1Sc1ncnc2scc(-c3ccc4c(c3)OCO4)c12 | inactive | inactive
24 | Nc1ccc2c(=O)n3nc(Nc4ccc5c(c4)CCC5)sc3nc2c1 | inactive | inactive
25 | Cc1ccc(OC2=NS(=O)(=O)c3ccccc32)cc1 | inactive | inactive
26 | CCCn1c(C)nc2c(N3CCOCC3)nc(C)nc21 | inactive | inactive
27 | CCOc1ccc(CCNC(=O)c2cc3sccc3n2Cc2cccc(C)c2)cc1OCC | inactive | inactive
28 | COc1ccc(-c2csc3ncnc(Sc4nnnn4C)c23)cc1 | inactive | inactive
29 | C=C(CCC1=C(C)[C@H]2[C@H](CC3[C@@H]4CC=C5C[C@@H](O)C[C@@H](O)[C@]5(C)C4[C@H](O)C[C@@]32C)O1)CO[C@@H]1O[C@H](CO)[C@@H](O)[C@H](O)[C@H]1O (stereo partly specified) | inactive | inactive
30 | CC1=C(C(=O)c2ccccc2)C(c2ccccc2Cl)N=C(Nc2nc3ccccc3o2)N1 (stereo unspecified) | inactive | inactive
31 | C[S+](=O)([O-])c1ccc(C(=O)OCC(=O)N2CCNC(=O)C2)cc1[N+](=O)[O-] | inactive | inactive
32 | O=C1CCCC2=C1C(c1[nH]ncc1Cl)N=C(Nc1nccs1)N2 (stereo unspecified) | inactive | inactive
33 | O=C(OCC#CCSc1nnc(-c2cccc3ccccc23)o1)c1ccc(OC(F)(F)F)cc1 | inactive | inactive
34 | O=C(Nc1nc(-c2ccccc2)cs1)c1ccccc1[N+](=O)[O-] | inactive | inactive
35 | O=C(Cn1nc(-c2ccc(C(F)(F)F)cc2)ccc1=O)NCCc1ccccc1 | inactive | inactive
36 | Oc1cccc2c(-c3nn[nH]n3)ccnc12 | inactive | inactive
37 | Cc1cc(N[S+](=O)([O-])c2ccc(NC(=O)Cc3ccc(F)c(C)c3)cc2)no1 | inactive | inactive
38 | CC(C)c1cc2c(s1)c1cnn(Cc3ccccc3F)c(=O)c1n2C | inactive | inactive
